Records with an inconclusive call do not appear. A call without a number means that no potency is given here. The source made the active and inactive calls. Calls come from the whole dose curve; as a rule, active = well fitted inhibition curve with a large enough effect; inconclusive = small, poorly fitted or top-dose-only effect; inactive = flat fitted curve, though single readings scatter.
tested on: CRL-7250; test: qHTS assay to identify novel small-molecules to repurpose for Merkel cell carcinoma treatment (AID 1296009); settings: MCC and control cell lines, CellTiter-Glo viability, 72 h; series mostly up to 92 µM; note: nearly all actives have a fitted effect of over 60% in size
In short: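 72 hr, 37 degree celsius; NPC 8-pt / MIPE 11-pt dose response; compound pinned in DMSO; CellTiter-Glo, 10 min RT, luminescence; normalized to no-cell and DMSO controls.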

Question: With Cc1cc(C(=O)N2Cc3cnn(C)c3Nc3ccccc32)ccc1CNC(=O)N1CCN(Cc2cc(O)cc(O)c2)CC1 as the compound, how does the Potency read?
Answer: inactive

Question: For COc1ccccc1-c1ccc(-c2cn(C(=O)N3CCCCC3Cc3ccccc3)nn2)cc1 (stereo unspecified), which Potency is on record?
Answer: inactive

Question: Which Potency does the source give for COC(=O)[C@@H](O)[C@H]1[C@@]2(C)CC3(O)[C@@H](C(=O)[C@H]2O)[C@]24O[C@]25CC(=O)O[C@@H](c2ccoc2)[C@]5(C)CCC4[C@]13C (stereo partly specified) here?
Answer: inactive

Question: Which Potency does the source give for CC(C)=CCC[C@](C)(O[C@@H]1O[C@H](CO[C@@H]2OC[C@@H](O)[C@H](O)[C@H]2O)[C@@H](O)[C@H](O)[C@H]1O)[C@H]1CC[C@]2(C)[C@@H]1[C@H](O)C[C@@H]1[C@@]3(C)CC[C@H](O[C@@H]4O[C@H](CO)[C@@H](O)[C@H](O)[C@H]4O[C@@H]4O[C@H](CO)[C@@H](O)[C@H](O)[C@H]4O)C(C)(C)[C@@H]3CC[C@]12C here?
Answer: inactive

Question: With CC(=O)c1c(O)cc2cccc3c2c1CC(C)(O)O3 (stereo unspecified) as the compound, how does the Potency read?
Answer: inactive

Question: CCCCCCCOc1cc2c(cc1/C(C)=C/c1ccc(C(=O)O)cc1)C(C)(C)CCS2(=O)=O was tested. Which Potency did it give?
Answer: inactive

Question: Which Potency does the source give for O=C(/C=C/c1ccc(O)cc1)OC[C@H]1O[C@@H](OC(=O)/C=C/c2ccccc2)[C@H](O)[C@@H](O)[C@@H]1O here?
Answer: inactive

Question: With CC(C)(CO)c1cc2cc(NC(=O)C3(c4ccc5c(c4)OC(F)(F)O5)CC3)c(F)cc2n1CC(O)CO (stereo unspecified) as the compound, how does the Potency read?
Answer: inactive

Question: Which Potency does the source give for COc1cc(C2c3cc(O)c(OC)cc3CC(CO)C2CO)ccc1O (stereo unspecified) here?
Answer: inactive

Question: With COC(=O)C(C)C1CCC2(C)C(=O)C=CC(C)(O)C2C1O (stereo unspecified) as the compound, how does the Potency read?
Answer: inactive

Question: Which Potency does the source give for Cc1ccc(-c2ccc3c(ccc4sc5c(c43)NC[C@@H](C)NC5=O)n2)cn1 here?
Answer: inactive
